# Results published in PubChem BioAssay (NCATS).
# Where “and” joins values, the source holds several entries; their conditions need not be identical. Identical values can stand only once. Results filed as inconclusive are left out. Where a call stands in place of a potency, no number is given. Values without a mark were called inactive. Calls of active or inactive are those of the source. The call rests on the fitted dose curve; in most records, active means well fitted cell-killing curve with a large enough effect; inconclusive means small, poorly fitted or top-dose-only effect; inactive means flat fitted curve, though single readings scatter.
# Assay: qHTS of pediatric cancer cell lines to identify multiple opportunities for drug repurposing: Primary screen for TC32 cells (AID 1347089); further: nearly all actives have a fitted effect of over 60% in size
# Settings: TC32 Ewing sarcoma viability, CellTiter-Glo luminescence, 48 h; series mostly up to 45.8 µM; activity change, negative = cytotoxic: at the top concentration
# Description: Drug repurposing or repositioning has been offered as a strategy for drug development in oncology programs. This approach has special potential for childhood cancers and other rare or orphan diseases, where the expected return on new drug development has been a disincentive to pharmaceuticals.
# In this project we exploit the poly-pharmacology of drugs to discover new indications via phenotypic screening of a panel of 19 well-characterized cell lines derived from solid tumors seen in children and adolescents. The goal is to identify approved drugs with previously unrecognized anticancer properties that has the potential to reveal new mechanisms and biological processes involved in carcinogenesis or drug resistance. We employed a titration-based paradigm (quantitative high-throughput screening or qHTS), where all compounds were tested at multiple concentrations for their effect on cell viability. Concentration-response curves (CRCs) were derived directly from the primary screen, and both potency and efficacy values were used to identify compounds with robust bioactivity profiles. We screened the NIH Chemical Genomics Center (NCGC) Pharmaceutical Collection (NPC) and Mechanism Interrogation Plate (MIPE) small molecule collections of approved and investigational compounds against these cell lines; and measured metabolically active cells after 48 hours of compound treatment as a proxy for cell viability.
# Assay Submitter: Nathalia J. Martinez, National Center for Advancing Translational Sciences, National Institutes of Health, Rockville, MD, USA; email: natalia.martinez@nih.gov
# [1] Shen, M et al. Quantitative high-throughput phenotypic screening of pediatric cancer cell lines identifies multiple opportunities for drug repurposing. Oncotarget 2017 Dec 19;9(4):4758-4772. PMID 29435139.
# The cells were obtained from University of North Carolina (UNC), Pediatric Preclinical Testing Program (PPT), and Coriell Institute (CI).
# qHTS cell viability assay:
# Cells were assayed in growth media at a density of 500-1,000 cells/well. Five microliters of cells were dispensed into 1,536-well, white, solid-bottom, TC-treated plates (Greiner Bio One) using a multidrop dispenser and incubated at 37 degrees C, 5% CO2, under a humidified atmosphere for 5 hours. Twenty-three nanoliters of compounds and controls (neutral control DMSO or positive control bortezomib at final concentration of 2.3 uM) were subsequently transferred by Kalypsys pintool. For primary screens, the MIPE collection was tested at 11-point dilutions (final concentrations range from 0.78 nM to 46 µM) and the NPC collection at 8-point dilutions (final concentrations range from 0.59 nM to 46 µM). Compounds tested in follow-up screens were assayed at 11-point dilutions. Cells were incubated for 48 hours, followed by addition of 3 uL of CellTiter-Glo (Promega). After a 15min incubation at room temperature, samples were analyzed for luminescence intensity using a ViewLux High-throughput CCD imager equipped with clear filters.
# Potency means the concentration at half of the fitted maximal effect.
SMILES,Potency,"activity change, negative = cytotoxic"
Clc1ccccc1CN1CCc2sccc2C1,inactive,–
CN(C)CCc1c[nH]c2ccc(C[C@H]3COC(=O)N3)cc12,inactive,–
O=C(N[C@H](CO)[C@H](O)c1ccc([N+](=O)[O-])cc1)C(Cl)Cl,inactive,–
CCc1cc(C(N)=S)ccn1,inactive,–
CC1(C)[C@H](C(=O)O)N2C(=O)C[C@H]2S1(=O)=O,inactive,–
CC(N)C12CC3CC(CC(C3)C1)C2 (stereo not given),inactive,–
CCCc1cc(C(N)=S)ccn1,inactive,–
CCCN[C@H]1CCc2nc(N)sc2C1,inactive,–
NNC(=O)c1ccncc1,inactive,–
COCCCOc1cc(C[C@@H](C[C@H](N)[C@@H](O)C[C@H](C(=O)NCC(C)(C)C(N)=O)C(C)C)C(C)C)ccc1OC,inactive,–
O=NN(CCCl)C(=O)NC1CCCCC1,inactive,–
COc1ccc(-c2ccc3cc(C(=O)O)ccc3c2)cc1C12CC3CC(CC(C3)C1)C2,inactive,–
CCn1cc(C(=O)O)c(=O)c2cc(F)c(N3CCNCC3)nc21,inactive,–
CC(C)(C#N)c1cc(Cn2cncn2)cc(C(C)(C)C#N)c1,inactive,–
C#CCN[C@@H]1CCc2ccccc21,inactive,–
CCCCc1oc2ccc(NS(C)(=O)=O)cc2c1C(=O)c1ccc(OCCCN(CCCC)CCCC)cc1,–,2.85%
COC(=O)Nc1nc2ccc(S(=O)c3ccccc3)cc2[nH]1 (stereo not given),1.18 µM (active),–
CC1=CC(=O)c2ccccc2C1=O,inactive,–
Cn1nnc2c(C(N)=O)ncn2c1=O,inactive,–
CCC(C)(C)c1ccc(CC(C)CN2C[C@@H](C)O[C@@H](C)C2)cc1 (stereo not given in full),inactive,–

SMILES,Potency,"activity change, negative = cytotoxic"
O=C(O)c1cc(=O)[nH]c(=O)[nH]1,inactive,–
CNC(=O)c1cc(Oc2ccc(NC(=O)Nc3ccc(Cl)c(C(F)(F)F)c3)cc2)ccn1,inactive,–
CC(=O)[C@H]1CC[C@H]2[C@@H]3CCC4=CC(=O)CC[C@]4(C)[C@H]3CC[C@]12C,–,0.175%
COC(c1ccccc1)(c1ccccc1)[C@H](Oc1nc(C)cc(C)n1)C(=O)O,inactive,–
Nc1[nH]c(=O)ncc1F,inactive,–
CCOC(=O)[C@H](CCc1ccccc1)N[C@H]1CCc2ccccc2N(CC(=O)O)C1=O,inactive,–
C[C@]12C=CC(=O)C=C1CC[C@@H]1[C@@H]2C(=O)C[C@@]2(C)[C@H]1CC[C@]2(O)C(=O)CO,inactive,–
NC(=O)c1cccnc1,inactive,–
O=C(NCC1CN(c2ccc(N3CCOCC3=O)cc2)C(=O)O1)c1ccc(Cl)s1 (stereo not given),inactive,–
Nc1nc(N)nc(-c2cc(Cl)ccc2Cl)n1,inactive,–
COC(=O)Nc1nc2ccc(Sc3ccccc3)cc2[nH]1,1.33 µM (active) and 2.62 µM (active),–
CCN[C@H]1C[C@H](C)S(=O)(=O)c2sc(S(N)(=O)=O)cc21,inactive,–
CS(=O)(=O)c1ccc([C@@H](O)[C@@H](CO)NC(=O)C(Cl)Cl)cc1,inactive,–
CC(C)(Sc1cc(C(C)(C)C)c(O)c(C(C)(C)C)c1)Sc1cc(C(C)(C)C)c(O)c(C(C)(C)C)c1,–,11.6%
Cc1nnc(NS(=O)(=O)c2ccc(N)cc2)s1,–,9.34%
CC(C)(C)C(=O)OCOP(=O)(COCCn1cnc2c(N)ncnc21)OCOC(=O)C(C)(C)C,2.64 µM (active) and 10.4 µM (active),–
CC(C)OC(=O)OCOP(=O)(CO[C@H](C)Cn1cnc2c(N)ncnc21)OCOC(=O)OC(C)C,inactive,–
CC(=O)Oc1ccccc1C(=O)Nc1ncc([N+](=O)[O-])s1,inactive,–
CNS(=O)(=O)CCc1ccc2[nH]cc(C3CCN(C)CC3)c2c1,inactive,–
Cc1ncc([N+](=O)[O-])n1CCO,inactive,–
